Laboratory results reported in the supplement of paper PMC6089552.
Screen size: about 3,200 compounds; about 300 (9.4%) showed activity. Many of the other results were omitted from the sample, so actives are more common in it than they were.

System: A673/TR/shEF
Assay: cell viability (LOESS-normalised, relative to median of negative controls) (log2 ratio); higher = more viable cells (less compound effect), active = hit call of the paper (over 3 MAD below the median)
Conditions: treatment time: 72 h
In short: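 Viability of A673/TR/shEF Ewing sarcoma cells was determined by CellTiter-Glo luminescence. The cells, at 1,500 per well in 384-well plates, were grown with or without doxycycline from 24 h before compound addition to switch on EWS-FLI1 shRNA knockdown, then exposed for three days to library compounds at two or more concentrations or to DMSO controls. Signals were LOESS-corrected plate by plate, normalised to the negative-control median and log2-transformed.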

[1] = 0.25 µM, library screen: screen1, EWS-FLI1 expression: high (no doxycycline)
[2] = 0.25 µM, library screen: screen1, EWS-FLI1 expression: low (doxycycline-induced shRNA knockdown)
[3] = 2.5 µM, library screen: screen1, EWS-FLI1 expression: high (no doxycycline)
[4] = 2.5 µM, library screen: screen1, EWS-FLI1 expression: low (doxycycline-induced shRNA knockdown)
[5] = 0.025 µM, library screen: screen1, EWS-FLI1 expression: high (no doxycycline)
[6] = 0.025 µM, library screen: screen1, EWS-FLI1 expression: low (doxycycline-induced shRNA knockdown)
[7] = 25 µM, library screen: screen1, EWS-FLI1 expression: high (no doxycycline)
[8] = 25 µM, library screen: screen1, EWS-FLI1 expression: low (doxycycline-induced shRNA knockdown)
[9] = 0.25 µM, library screen: screen2, EWS-FLI1 expression: high (no doxycycline)
[10] = 0.25 µM, library screen: screen2, EWS-FLI1 expression: low (doxycycline-induced shRNA knockdown)
[11] = 2.5 µM, library screen: screen2, EWS-FLI1 expression: high (no doxycycline)
[12] = 2.5 µM, library screen: screen2, EWS-FLI1 expression: low (doxycycline-induced shRNA knockdown)

Measured: cell viability (log2)

O=C(O)C1(O)C[C@@H](O)C(O)[C@H](O)C1 (some centres undefined)
inactive: [1] 0.068 | [2] -0.0312 | [3] 0.121 | [4] -0.0156

CC(=O)O[C@H]1C[C@@H](OC(C)=O)C(C)(C)[C@@H]2C[C@@H](OC(C)=O)[C@]3(C)[C@H](CC[C@@]4(C)[C@H](c5ccoc5)OC(=O)[C@H]5O[C@@]534)[C@@]12C
inactive: [1] -0.0343 | [2] 0.0186 | [3] 0.075 | [4] 0.143

N#CC(C#N)=C(N)/C(C#N)=C/c1ccc2[nH]ccc2c1
active: [3] -0.421 | [7] -0.203
0.369: [5]
inactive: [6] 0.0769 | [1] 0.269 | [2] 0.0358 | [4] 0.0519 | [8] 0.0138

COc1cc(/C=C(\C#N)C(N)=O)cc(CSc2nc3ccccc3s2)c1O
inactive: [5] 0.119 | [6] 0.0154 | [1] 0.2 | [2] -0.0796 | [3] 0.0235 | [4] 0.0635 | [7] -0.058 | [8] -0.0713

N#CC(C#N)=C(N)/C(C#N)=C/c1ccc(O)cc1
inactive: [9] 0.137 | [10] 0.116 | [11] 0.199 | [12] 0.0447

N#CC(C#N)=C(N)/C(C#N)=C/c1cc(O)c(O)c(O)c1
0.296: [1]
0.289: [5]
active: [3] -0.312 | [7] -0.175
inactive: [6] -0.0659 | [2] -0.0126 | [9] 0.21 | [10] 0.0773 | [4] 0.0388 | [11] 0.23 | [12] 0.0527 | [8] 0.0813

CC(=O)Oc1ccc(O)cc1
inactive: [1] -0.0255 | [2] 0.056 | [3] 0.0239 | [4] 0.00436

COC1=CC(=O)OC(CCc2ccc(OC)c(OC)c2)C1 (centres undefined)
inactive: [1] 0.144 | [2] -0.00163 | [3] 0.181 | [4] 0.0406

COc1cc2occ(-c3ccc(O)cc3)c(=O)c2c(OC)c1O
inactive: [1] 0.0883 | [2] 0.0895 | [3] 0.108 | [4] 0.0533

O=c1cccc2cc(O)c(O)c(O)c2c1O
inactive: [1] -0.000737 | [2] -0.0453 | [3] 0.0367 | [4] 0.0294

COc1cc(OC)c2c(=O)c(OC)c(-c3ccc(OC)c(OC)c3)oc2c1
inactive: [1] 0.019 | [2] 0.0595 | [3] 0.0902 | [4] -0.0343

O=C1Cc2c([nH]c3ccc([N+](=O)[O-])cc23)-c2ccccc2N1
inactive: [9] 0.0426 | [10] 0.0802
active: [11] -0.122 | [12] -0.312

O=C1Cc2c([nH]c3ccc(Br)cc23)-c2ccccc2N1
inactive: [9] 0.148 | [10] 0.0907 | [11] 0.128 | [12] 0.118

O=c1c(-c2ccccc2)coc2cc(O)cc(O)c12
inactive: [1] -0.0366 | [2] 0.014 | [3] 0.0821 | [4] 0.099

CC(C)N1C(=O)/C(=C\c2ccco2)SC1=S
inactive: [1] 0.136 | [2] 0.0809 | [3] 0.114 | [4] 0.139

O=C(O[C@@H]1Cc2c(O)cc(O)cc2O[C@@H]1c1cc2cc([C@H]3Oc4cc(O)cc(O)c4C[C@H]3O)cc(=O)c(O)c2c(O)c1O)c1cc(O)c(O)c(O)c1
inactive: [1] 0.115 | [2] 0.032 | [3] 0.00601 | [4] -0.0597

COC(=O)c1cc(OC)c(=O)c2c(OC)c(OC)ccc2c1
inactive: [2] 0.0503 | [3] 0.0906 | [4] -0.0346
active: [1] -0.0869

COC(=O)c1cc(=O)c(O)c2c(O)c(O)ccc2c1
inactive: [1] 0.103 | [2] 0.0315 | [3] 0.145 | [4] 0.0325

COc1cc2cccc(OC)c(=O)c2c(OC)c1OC
inactive: [1] 0.0955 | [2] 0.0427 | [3] 0.109 | [4] 0.0214

COc1ccccc1NC(=O)C1=C(C)NC(=O)NC1c1cccc(Cl)c1 (centres undefined)
inactive: [1] 0.0986 | [2] 0.0367 | [3] 0.0178 | [4] 0.0125

CC(C)CCCCCOC(=O)COc1ccc(Cl)cc1Cl
inactive: [1] 0.0385 | [2] 0.102 | [3] 0.111 | [4] -0.0211

CC1(C)C2CC(=O)[C@]3(C)C(CC[C@@]4(C)[C@H](C(=O)O)OC(=O)C5OC543)[C@@]2(C)[C@@H](O)C[C@H]1O (some centres undefined)
inactive: [1] 0.0536 | [2] 0.0574 | [3] 0.0836 | [4] 0.107

Cc1cc(N2CCN(c3ncccn3)CC2)n2c(nc3ccccc32)c1C#N
inactive: [1] 0.119 | [2] 0.0784 | [3] 0.108 | [4] 0.0845

CC1(COc2ccc3c(c2)ncn3-c2ccc3cccc(N4CCC(N)CC4)c3n2)COC1
inactive: 0.103 µM, library screen: screen3, EWS-FLI1 expression: high (no doxycycline) -0.0477 | 0.103 µM, library screen: screen3, EWS-FLI1 expression: low (doxycycline-induced shRNA knockdown) -0.0112 | 0.308 µM, library screen: screen3, EWS-FLI1 expression: high (no doxycycline) 0.0251 | 0.308 µM, library screen: screen3, EWS-FLI1 expression: low (doxycycline-induced shRNA knockdown) 0.0104 | 0.926 µM, library screen: screen3, EWS-FLI1 expression: high (no doxycycline) 0.0241 | 0.926 µM, library screen: screen3, EWS-FLI1 expression: low (doxycycline-induced shRNA knockdown) 0.0302 | 2.8 µM, library screen: screen3, EWS-FLI1 expression: high (no doxycycline) 0.0311 | 2.8 µM, library screen: screen3, EWS-FLI1 expression: low (doxycycline-induced shRNA knockdown) 0.0382 | 8.3 µM, library screen: screen3, EWS-FLI1 expression: low (doxycycline-induced shRNA knockdown) -0.0084
active: 8.3 µM, library screen: screen3, EWS-FLI1 expression: high (no doxycycline) -0.22 | 25 µM, library screen: screen3, EWS-FLI1 expression: high (no doxycycline) -1.66 | 25 µM, library screen: screen3, EWS-FLI1 expression: low (doxycycline-induced shRNA knockdown) -0.632

COc1ccc(OC)c(CN2CCN(Cc3ccccc3F)CC2)c1
inactive: [1] 0.0715 | [2] 0.0693 | [3] 0.123 | [4] 0.0288

C=C1C2CCC3(C)C(c4ccoc4)OC(=O)CC13OC1CC(=O)C(C)(C)C(CC(=O)OC)C12C (centres undefined)
inactive: [1] 0.0862 | [2] 0.067 | [3] 0.0511 | [4] 0.0888

O=c1cc([C@H]2Oc3cc(O)cc(O)c3C[C@H]2O)cc2c([C@H]3Oc4cc(O)cc(O)c4C[C@H]3O)cc(O)c(O)c2c1O
inactive: [1] 0.0869 | [2] 0.0834 | [3] 0.134 | [4] 0.162

C[n+]1cc2c3c(ccc2c2ccc4cc5c(cc4c21)OCO5)OCO3
active: [3] -0.232 | [11] -0.101 | 25 µM, library screen: screen2, EWS-FLI1 expression: high (no doxycycline) -4.23 | 25 µM, library screen: screen2, EWS-FLI1 expression: low (doxycycline-induced shRNA knockdown) -4.28
inactive: 0.025 µM, library screen: screen2, EWS-FLI1 expression: high (no doxycycline) 0.0722 | 0.025 µM, library screen: screen2, EWS-FLI1 expression: low (doxycycline-induced shRNA knockdown) 0.0049 | [1] 0.0872 | [2] 0.0117 | [9] 0.116 | [10] 0.0651 | [4] -0.0123 | [12] -0.0563
